# Measured values taken from PubChem BioAssay (NCATS).
# Values joined by “and” are separate entries in the source; they are usually repeats but may differ in a detail not shown here. Equal entries are not always repeated. Unmarked numbers belong to inactive results. Inconclusive results are not listed. Entries that show only a call come without a potency. Active and inactive are the calls of the source. The call rests on the fitted dose curve; in most records, active means well fitted curve in the direction sought with a large enough effect; inconclusive means small, poorly fitted or top-dose-only effect, or another doubt; inactive means no such curve, though single readings can be large; an effect the other way counts as inactive or inconclusive. Non-standard residues stand in square brackets, D forms with d. Residues, ends and D or L forms follow the SMILES beside them. *: point of attachment. Nva = CCC[C@H](N)C(=O)O; Cbz = O=C(OCc1ccccc1)*
# Assays:
# [1] = Primary qHTS for inhibitors of nuclear receptor binding SET domain protein 2 (NSD2) in an isogenic RCH-ACV NSD2 p.E1099K mutant (9B) (AID 1645876); further: nearly all actives have a fitted effect of over 70% in size; further: potency means the concentration at half of the fitted maximal effect
# [2] = Primary qHTS for inhibitors of nuclear receptor binding SET domain protein 2 (NSD2) in an RCH-ACV wild type WT cells (2C) (AID 1645877); further: nearly all actives have a fitted effect of over 70% in size; further: potency means the concentration at half of the fitted maximal effect
# [3] = molecular target: Glutathione peroxidase 1 (Homo sapiens) (UniProt P07203); assay: Primary qHTS Assay for Inhibitors of Recombinant Selenoprotein Glutathione Peroxidase 1 (GPX1) (AID 1845191); further: nearly all actives have a fitted effect of over 65% in size
# Outline: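 GPX1 10 nM, GR 100 nM, GSH 1 mM, NADPH 0.5 mM, CHP 0.5 mM (final). 30-min cpd preincubation, RT. Ex340/Em450 read t=0, t=15 min.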
# [4] = molecular target: Phospholipid hydroperoxide glutathione peroxidase GPX4 (Homo sapiens) (UniProt P36969); assay: Primary qHTS Assay for Inhibitors of Recombinant Selenoprotein Glutathione Peroxidase 4 (GPX4) (AID 1845192); further: nearly all actives have a fitted effect of over 65% in size; further: potency means the concentration at half of the fitted maximal effect; on activity change, negative = inhibition: series mostly up to about 50 µM
# Outline: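 qHTS, GR-coupled: GPX4 200 nM + cpd 30 min RT → GSH 1 mM, NADPH 0.5 mM, GR 100 nM → CHP 0.5 mM start; fluor 340/450 at t0 and t15 min; no-enzyme wells as control.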
# [5] = NCATS anti-infectives library activity on HEK293 viability as a counter-qHTS vs the C. elegans viability qHTS (AID 1745854)
# Outline: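 CellTiter-Glo luminescence, read on a CCD imager, scored viability of HEK293 cells after 24 hr compound exposure at 37C. Library tested in several concentrations, 1:5 steps, up to 41.7 uM; digitonin served as control.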
# [6] = molecular target: Luciferin 4-monooxygenase (Photinus pyralis) (UniProt P08659); assay: Primary firefly luciferase (FLuc) qHTS assay for identification of artifact compounds. (AID 1845220); further: nearly all actives have a fitted effect of over 60% in size
# Outline: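 qHTS, 15 min compound preincubation with substrate (10 uM luciferin, 10 uM ATP) at RT, then 10 nM FLuc; 5 min; luminescence; % inhibition vs no-enzyme/DMSO controls, 4-parameter Hill fit.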
# [7] = Primary fluorescence-based thiol-reactive (MSTI) qHTS assay for identification of artifact compounds. (AID 1845221);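 further: series mostly up to about 54 µM; thiol-reactive compounds lower the probe fluorescence signal; nearly all actives have a fitted effect of over 65% in size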
# Outline: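 Probe: MSTI 4 uM, PBS pH 7.4, 2% DMSO. Incubation 1 h, RT, light-protected. Readout fluorescence 525/598 nm.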
# Chain of Glutathione peroxidase 1 (Homo sapiens) (P07203 whole entry, looked up): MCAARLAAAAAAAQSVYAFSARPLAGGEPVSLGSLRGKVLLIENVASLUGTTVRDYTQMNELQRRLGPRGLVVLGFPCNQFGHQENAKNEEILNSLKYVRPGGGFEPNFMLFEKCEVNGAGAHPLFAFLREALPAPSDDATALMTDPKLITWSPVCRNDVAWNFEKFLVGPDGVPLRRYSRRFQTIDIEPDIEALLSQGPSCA
# Chain of Phospholipid hydroperoxide glutathione peroxidase GPX4 (Homo sapiens) (P36969 whole entry, looked up): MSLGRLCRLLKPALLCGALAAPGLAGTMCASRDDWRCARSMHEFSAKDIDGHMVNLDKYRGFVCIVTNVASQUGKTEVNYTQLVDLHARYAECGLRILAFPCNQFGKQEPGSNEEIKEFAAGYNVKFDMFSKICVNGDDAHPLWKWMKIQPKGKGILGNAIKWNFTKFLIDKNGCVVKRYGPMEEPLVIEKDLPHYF
structure (smiles),measurement,setting,value
CC(Oc1ccc(O)cc1)(P(=O)(O)O)P(=O)(O)O,Potency,[1],inactive
same,Potency,[2],inactive
same,Potency,[3],inactive
same,Potency,[4],inactive
CCc1c(O)cc(O)c(C(=O)c2ccc(OCCN3CCOCC3)c(OC)c2)c1CC(=O)N(CCOC)CCOC,Potency,[1],0.372 µM (active)
same,Potency,[2],0.148 µM (active)
same,Potency,[3],inactive
same,Potency,[4],inactive
CCC[C@@H](C=O)NC(=O)[C@H](CC(C)C)NC(=O)[C@H](CC(C)C)NC(=O)OCc1ccccc1 (Cbz-Leu-Leu-[Nva]-aldehyde),Potency,[1],2.09 µM (active)
same,Potency,[2],1.05 µM (active)
same,Potency,[3],inactive
same,Potency,[4],inactive
O=C(c1ccc(F)cc1)N1CCC[C@H](c2nc(-c3ccc(F)cc3)no2)C1,Potency,[1],inactive
same,Potency,[2],inactive
same,Potency,[3],inactive
same,Potency,[4],inactive
Nc1nc(N)c2nc(-c3cccc(O)c3)c(-c3cccc(O)c3)nc2n1,Potency,[1],16.4 µM (active) and 18.6 µM (active)
same,Potency,[2],13 µM (active) and 16.6 µM (active)
same,Potency,[3],inactive
Cn1cc(C[C@@H](N)C(=O)O)c2ccccc21,"activity change, negative = viability loss",[1],-2.38% [at 9.23 µM]
same,outcome,[2],inactive [at 9.23 µM]
same,outcome,[3],inactive [at 9.52 µM]
same,"activity change, negative = inhibition",[4],0.696% [at 9.73 µM]
OC[C@H]1OC(O)C[C@@H](O)[C@H]1O (some centres not stated),Potency,[1],inactive
same,Potency,[2],inactive
same,Potency,[3],inactive
same,Potency,[4],inactive
CN1C(C(=O)Nc2ccccn2)=C(O)c2sc(Cl)cc2S1(=O)=O,Potency,[1],inactive
same,Potency,[2],inactive
same,Potency,[3],inactive
same,Potency,[4],inactive
COc1ccc(C=Cc2cc(OC)c(OC)c(OC)c2)cc1NC(=O)[C@H](N)CO,Potency,[1],0.118 µM (active)
same,Potency,[2],0.118 µM (active)
same,Potency,[3],inactive
same,Potency,[4],inactive
O=C1NCCc2[nH]c(-c3ccncc3)cc21,Potency,[1],2.35 µM (active)
same,Potency,[2],1.32 µM (active)
same,Potency,[3],inactive
same,Potency,[4],inactive
Cn1c(Nc2ccc(C(F)(F)F)cc2)nc2cc(Oc3ccnc(-c4ncc(C(F)(F)F)[nH]4)c3)ccc21,Potency,[1],7.31 µM (active) and 5.25 µM (active)
same,Potency,[2],8.2 µM (active) and 4.17 µM (active)
same,Potency,[3],inactive
same,Potency,[4],inactive
CCCCCCCN(CC)CCCC(O)c1ccc(NS(C)(=O)=O)cc1 (configuration not stated),Potency,[1],inactive
same,Potency,[2],inactive
same,Potency,[3],inactive
same,Potency,[4],inactive
CCCCCCCCc1ccc(CCC(N)(CO)CO)cc1,Potency,[1],8.33 µM (active)
same,Potency,[2],8.33 µM (active)
same,Potency,[3],inactive
same,Potency,[4],inactive
CCN(CC)CCCCNc1ncc2c(n1)N(C)C(=O)N(c1c(Cl)c(OC)cc(OC)c1Cl)C2,Potency,[1],14.8 µM (active)
same,Potency,[2],13.2 µM (active)
same,Potency,[3],inactive
same,Potency,[4],inactive
O=C1CSC(=O)N1C(CCc1ccncc1)COc1ccc(-c2cccc([N+](=O)[O-])c2)cc1 (configuration not stated),Potency,[1],14.8 µM (active)
same,Potency,[2],11.8 µM (active)
same,Potency,[3],inactive
same,Potency,[4],inactive
COc1cccc2c1C(=O)c1c(O)c3c(c(O)c1C2=O)C[C@@](O)(C(=O)CO)C[C@@H]3O[C@H]1C[C@H](N)[C@H](OC2CCCCO2)[C@H](C)O1 (some centres not stated),Potency,[1],93.4 nM (active) and 2.63 µM (active)
same,Potency,[2],52.5 nM (active) and 2.95 µM (active)
same,Potency,[3],inactive
same,Potency,[4],inactive
Cn1cnc(=N)c2[nH]cnc21,Potency,[1],inactive
same,Potency,[2],inactive
same,Potency,[3],inactive
same,Potency,[4],inactive
CCOC(=O)C=C[C@H](C[C@@H]1CCNC1=O)NC(=O)[C@@H](CC(=O)[C@@H](NC(=O)c1cc(C)on1)C(C)C)Cc1ccc(F)cc1,Potency,[1],inactive
same,Potency,[5],inactive
same,Potency,[3],inactive
same,Potency,[4],inactive
Cc1ccc2nc(NCCN)c3ncc(C)n3c2c1,Potency,[1],9.2 µM (active) and 4.68 µM (active)
same,Potency,[2],9.2 µM (active) and 3.72 µM (active)
same,Potency,[4],22700 nM (active)
CCc1ccc(C(=O)Nc2cc(CN3CCN(C)CC3)cc(C(F)(F)F)c2)cc1C#Cc1cnc2ccnn2c1,Potency,[1],5.78 µM (active) and 5.25 µM (active)
same,Potency,[2],5.15 µM (active) and 4.17 µM (active)
same,Potency,[3],inactive
same,Potency,[4],inactive
same,Potency,[6],inactive
same,Potency,[7],inactive
Nc1nc2c(c(=O)[nH]1)N(C=O)[C@H](CNc1ccc(C(=O)N[C@@H](CCC(=O)O)C(=O)O)cc1)CN2,Potency,[1],inactive
same,Potency,[3],inactive
same,Potency,[4],inactive
N#CNC(=NCCCCCCOc1ccc(Cl)cc1)Nc1ccncc1,Potency,[1],0.0047 µM (active)
same,Potency,[2],0.0093 µM (active)
same,Potency,[3],inactive
same,Potency,[4],inactive
